Experimental data reported in PubChem BioAssay (NCI).
About 79,000 compounds went through this panel and 15% of them were active in at least one assay; those are over-represented in the sample as a whole. Activity calls are given as the source filed them. Cut-off read from the data, not from the text of the source: active = growth inhibition above about 70%; inactive = the rest. *1 amine or outer side, *2 acyl side, *3 side chain or, on linkers, in order; H or OH if unused. Where a SMILES comes first, the peptide text is derived from it. Bridges are numbered along the chain shown (N, C = ends). Roman numbers before positions name the chains, in order. [ ]: non-standard residue; d: D form. Actinocin(1to9) = Cc1c2oc3c(C)ccc(C(=O)[*:2])c3nc-2c(C(=O)[*:1])c(N)c1=O; NMeV = CN[CH](C(=O)O)C(C)C; Aze = O=C(O)[CH]1CCN1; Sar = CNCC(=O)O

Assays:
[1] = NCI Yeast Anticancer Drug Screen. Data for the rad50 strain (AID 155);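 note: 0% = growth of vehicle-only cultures of the same strain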; conditions: S. cerevisiae rad50 strain growth inhibition; at 50.0 µM; hits give high values
In short: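 DNA repair mutant yeast, compound exposure, growth read-out; inhibition is taken relative to vehicle.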

[2] = NCI Yeast Anticancer Drug Screen. Data for the mec2-1 strain (AID 157); conditions: S. cerevisiae mec2-1 strain, at 50.0 µM, hits give high values
In short: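 Cells of the genetically defined mec2-1 yeast strain are incubated with test compound. Inhibition of growth is calculated against vehicle-treated controls.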

[3] = NCI Yeast Anticancer Drug Screen. Data for the sgs1 mgt1 strain (AID 161);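 note: 0% = growth of cultures given vehicle only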; conditions: S. cerevisiae sgs1 mgt1 strain, at 50.0 µM, hits give high values
In short: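 Mutant yeast exposed to compound; growth scored against vehicle-only wells.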

[4] = NCI Yeast Anticancer Drug Screen. Data for the cln2 rad14 strain (AID 165);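 note: 0% = growth equal to vehicle treated cultures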; conditions: S. cerevisiae cln2 rad14 strain, at 50.0 µM, hits give high values
In short: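 The screen exposed genetically defined yeast (cln2 rad14) to test compounds and scored growth inhibition relative to vehicle-treated controls.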

[5] = NCI Yeast Anticancer Drug Screen. Data for the bub3 strain (AID 167); conditions: S. cerevisiae bub3 mutant strain, at 50.0 µM, hits give high values
In short: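 In this screen, a yeast mutant lacking normal mitotic checkpoint function is challenged with compound. Relative growth versus vehicle gives the inhibition value.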

[6] = NCI Yeast Anticancer Drug Screen. Data for the mlh1 rad18 strain (AID 175); conditions: S. cerevisiae mlh1 rad18 strain growth inhibition; at 50.0 µM; hits give high values
In short: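 Compound-treated yeast growth, normalised to vehicle controls. Strain bears defined DNA repair mutations.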

Measured: growth inhibition

Cc1cc(=O)n2c(c1)[nH]c1ccccc12
inactive: [1] 3.25% | [2] 0.3% | [3] -5.55% | [4] -0.95% | [5] 1.75% | [6] 1.65%

c1ccc(CC2(Cc3ccccc3)SCCS2)cc1
inactive: [1] -11.7% | [2] 8.45% | [3] 6.55% | [4] 1.15% | [5] -0.6% | [6] -6.05%

O=C1NC(c2cccc3ccccc23)Nc2ccccc21 (stereo unspecified)
inactive: [1] 3.05% | [2] -14.8% | [3] 9.2% | [4] -6.6% | [5] 0.85% | [6] 0.8%

CC(=O)c1cc(Cl)ccc1OCC(O)CNc1ccc(Cl)cc1C(=O)c1ccccc1 (stereo unspecified)
inactive: [1] 17.6% | [2] 37.6% | [3] 10.3% | [4] 34% | [5] -3.85% | [6] 7.15%

CCCCC(=O)Nc1ccc(Cl)cc1
inactive: [1] 18.2% | [2] 7.8% | [3] 6.5% | [4] 8.2% | [5] -19.9% | [6] 11.7%

O=c1[nH]c2c(Cl)cc(Cl)c(Cl)c2c2ccccc12
inactive: [1] -0.45% | [2] 7.65% | [3] 1.5% | [4] -18.4% | [5] 21.1% | [6] 4.85%

CCCCONC(N)=O
inactive: [1] -12.2% | [2] -11.1% | [3] -23.4% | [4] 7.75% | [5] -5.15% | [6] -5.95%

COc1ccc(CCNCCCC2c3ccccc3-c3ccccc32)cc1OC
inactive: [1] 28.8% | [2] -3.4% | [3] 6.55% | [4] 12.5% | [5] -19.1% | [6] -34.1%

Cc1cc(-c2ccccc2)c(C#N)c(=O)[nH]1
inactive: [1] -4.5% | [2] 12.2% | [3] -10.8% | [4] -14.8% | [5] 3.65% | [6] -7.35%

CC(=O)OCC1OC(n2cnc3c(N)ncnc32)C2OC(C)(C)OC12 (stereo unspecified)
inactive: [1] 11.4% | [2] -30.2% | [3] -19.1% | [4] 1.45% | [5] -1.9% | [6] -12.8%

Cc1ccc(O)cc1C=C(Cl)Cl
inactive: [1] 18.6% | [2] 0.25% | [3] 35.6% | [4] 22.8% | [5] -0.3% | [6] 11.4%

CC1(C)N=C(C2CCCN2C(=O)OCc2ccccc2)OC1=O (stereo unspecified)
inactive: [1] -43% | [2] -20.7% | [3] -38.1% | [4] -1.75% | [5] 12.3% | [6] -28.6%

CCOC(=O)CNc1nnnn1C1OC(CO)C(O)C1O (stereo unspecified)
inactive: [1] -2.05% | [2] -13.1% | [3] -11.4% | [4] 11.7% | [5] -12% | [6] -19.6%

COc1cc(O)c(OC)c(O)c1C(C)=O
inactive: [1] -3.5% | [2] -11.2% | [3] -17.4% | [4] -19.7% | [5] 2.25% | [6] -0.65%

COC(=O)c1ncn(C(C(=O)OC)C(=O)OC)c1O
inactive: [1] -5.6% | [2] -6.75% | [3] -4.75% | [4] -14.4% | [5] -5.1% | [6] -10.8%

O=C(O)CCCCCC1=CCCCC1
inactive: [1] 11.9% | [2] 33.2% | [3] 20.9% | [4] 19.2% | [5] 24.6% | [6] 23.5%

COC(=O)c1ccc(NC(C)=O)c([N+](=O)[O-])c1
inactive: [1] 3.35% | [2] -7.7% | [3] -11.4% | [4] -21.9% | [5] -26.1% | [6] 16.4%

COc1ccc(/C=C\c2cccc(Cl)c2)cc1
inactive: [1] 21.6% | [2] -25.1% | [3] 3.3% | [4] -8.95% | [5] -13.3% | [6] 6.4%

CCOC(=O)C1CN(CCc2ccccc2)CCC1=O (stereo unspecified)
inactive: [1] 30.9% | [2] -8.65% | [3] 32.1% | [4] 16.5% | [5] 42.8% | [6] 31.8%

CN(N)C(=O)NCCCl
inactive: [1] -9.1% | [2] -4.6% | [3] 8.25% | [4] 13.4% | [5] -28% | [6] -1.8%

CC(NC(=O)C1CCCN1C(=O)OCc1ccccc1)C(=O)O (stereo unspecified)
inactive: [1] -7.7% | [2] 31.1% | [3] -10.5% | [4] 2.1% | [5] -13.2% | [6] -19.6%

CC(=O)OCCOCNC(=S)N/N=C/c1cc([N+](=O)[O-])ccc1O
inactive: [1] 25.9% | [2] -2.75% | [3] 15.6% | [4] 42% | [5] 10.7% | [6] -0.05%

CC(=O)OC1CC[C@@]2(C)C(CC[C@]3(C)C2CC=C2[C@@H]4C(C)[C@H](C)CCC4(C)CCC23C)[C@@]1(C)C(=O)O (stereo partly specified)
inactive: [1] 1.05% | [2] 14.8% | [3] 16.4% | [4] 3.25% | [5] 48.1% | [6] 16.4%

COc1nc2[nH]c(C)cc(=O)c2c2ccccc12
inactive: [1] 16.4% | [2] 14.8% | [3] 1.45% | [4] -26.8% | [5] -7% | [6] 2.8%

Cc1c2oc3c(C)ccc(C(=O)NC4C(=O)NC(C(C)C)C(=O)N5CCCC5C(=O)N(C)CC(=O)N(C)C(C(C)C)C(=O)OC4C)c3nc-2c(C(=O)NC2C(=O)NC(C(C)C)C(=O)N3CCC3C(=O)N(C)CC(=O)N(C)C(C(C)C)C(=O)OC2C)c(N)c1=O (stereo unspecified) (I: TV[Aze][Sar][NMeV] / II: TVP[Sar][NMeV]; ester I:1-I:C, II:1-II:C; linker I:N-II:N via Actinocin(1to9); configuration not given here)
active: [1] 90.3% | [2] 92.2% | [3] 92.5% | [4] 86.8% | [5] 89% | [6] 90%

O=C(OCC1OC(OC(=O)c2ccccc2)C(O)C1OC(=O)c1ccccc1)c1ccccc1 (stereo unspecified)
inactive: [1] 45.2% | [2] 15.7% | [3] 19.3% | [4] 38.2% | [5] 35.7% | [6] 49.5%

O=[N+]([O-])c1cccc(N=C2c3ccccc3CN2c2cccc([N+](=O)[O-])c2)c1
inactive: [1] -23.4% | [2] 5.8% | [3] -5.3% | [4] 26.7% | [5] 11.5% | [6] -0.4%

COc1cc2c(c(OC)c1OC)C(=O)[C@@H](O)[C@H]2N
inactive: [1] -10.4% | [2] -31.9% | [3] -13% | [4] -25.5% | [5] -23.8% | [6] -41.5%

C/C=C/C1N(C)CCCN1C
inactive: [1] -2% | [2] -7.55% | [3] -7.25% | [4] 18% | [5] -25.9% | [6] 8.55%

Cc1ccc([N+](=O)[O-])c(N)c1
inactive: [1] 40.5% | [2] 27.4% | [3] 26.1% | [4] 18.9% | [5] 4.65% | [6] 26.4%

Cc1cc(=O)[nH]c2c(C)cccc12
inactive: [1] 4% | [2] 28.2% | [3] 11.8% | [4] -4.5% | [5] -0.4% | [6] 16.6%

CCN(CC)CCn1cnc(C#N)c1N
inactive: [1] 4.45% | [2] 1.05% | [3] -1.35% | [4] -27.6% | [5] 1.65% | [6] -0.2%

COc1cc2c(cc1OC)-c1ccc3cc4c(cc3c1N(C)C2)OCO4
inactive: [1] -3.8% | [2] -36.6% | [3] 9.8% | [4] -4.65% | [5] -12.7% | [6] -2.65%

O=C1C=CC2(C=C1)OCC(=O)O2
inactive: [1] 6.15% | [2] 10.2% | [3] 3.25% | [4] 4.65% | [5] -3.1% | [6] 0.5%

Nc1nc2[nH]c(=O)cnc2c(=O)[nH]1
inactive: [1] -17.8% | [2] -32.3% | [3] -26.2% | [4] -0.1% | [5] -27.5% | [6] -20.7%

CC(C)CCOC(=O)CC(CC(=O)OCCC(C)C)C(=O)OCCC(C)C
inactive: [1] 20.9% | [2] -14.5% | [3] 6.35% | [4] 5.9% | [5] -18.1% | [6] 8.15%

O=C1c2ccccc2C(=O)c2c(O)c(Cc3ccccc3)cc(O)c21
inactive: [1] 4.75% | [2] 11.9% | [3] 2.2% | [4] 14.5% | [5] 10.2% | [6] 4%

COC(=O)/C=C/C=C/C(=O)OC
inactive: [1] -4.85% | [2] -1.7% | [3] -2.6% | [4] -41.9% | [5] -30.1% | [6] 3.85%

CCSc1nc(C)c(C)c(=O)[nH]1
inactive: [1] 14.2% | [2] -10.9% | [3] 22.4% | [4] 16% | [5] 21.8% | [6] 12.8%

CO/N=C(\C(=O)OC(=NC1CCCCC1)NC1CCCCC1)c1csc(NC(c2ccccc2)(c2ccccc2)c2ccccc2)n1
inactive: [1] -5.15% | [2] -7.85% | [3] -5.4% | [4] -7.8% | [5] -0.3% | [6] -6.5%

CCCCCN(CCCCC)CC(O)c1cccc2c1cc(Br)c1ccccc12 (stereo unspecified)
inactive: [1] 30.7% | [2] 1.55% | [3] 8.7% | [4] 8.45% | [5] 0.85% | [6] 14.7%
